Among the data in PubChem BioAssay (NCATS) are Potency and outcome values, retold here.

A number with no mark means an inactive call. Inconclusive results are not listed. A call without a number means that no potency is given here. The source made the active and inactive calls. Unless noted, the call rests on the fitted dose curve; in most records, active means well fitted curve in the direction sought with a large enough effect; inconclusive means small, poorly fitted or top-dose-only effect, or another doubt; inactive means no such curve, though single readings can be large; an effect the other way counts as inactive or inconclusive.

Experiment [1] in a line: qHTS Assay for Identification of Small Molecule Antagonists for NFkB Signaling Pathway (AID 895; active means well fitted inhibition curve with a large enough effect in the signal ratio, with a control signal flat, not every such curve was filed as active; the % refers to the signal ratio). The method, boiled down:
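ME-180 NFkB-bla cells (beta-lactamase under NFkB response element), plated overnight, treated with compound then 10 pM TNF alpha (about EC50) for 5 hrs at 37 C. LiveBLAzer FRET read at 460/530 nm emission, 405 nm excitation.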
Background: Quantitative high-throughput screening tests each substance at several concentrations.

Experiment [2] deals with Muscarinic acetylcholine receptor M1 (Rattus norvegicus) (UniProt P08482). In words: qHTS Assay for Antagonists of Acetylcholine Muscarinic M1 Receptor: Measurement of IP-One Response (AID 944). Further: nearly all actives have a fitted effect of over 75% in size. The method, boiled down: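 Steps: plate transfected CHO-M1 cells overnight; add test compound, 10 min; add carbachol (200 nM, EC80) in stimulation buffer with LiCl; incubate 30 min; add labelled IP1 tracer and anti-IP1 antibody in lysis buffer; read HTRF after 10 min.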
Chain of Muscarinic acetylcholine receptor M1 (Rattus norvegicus) (P08482 whole entry, looked up): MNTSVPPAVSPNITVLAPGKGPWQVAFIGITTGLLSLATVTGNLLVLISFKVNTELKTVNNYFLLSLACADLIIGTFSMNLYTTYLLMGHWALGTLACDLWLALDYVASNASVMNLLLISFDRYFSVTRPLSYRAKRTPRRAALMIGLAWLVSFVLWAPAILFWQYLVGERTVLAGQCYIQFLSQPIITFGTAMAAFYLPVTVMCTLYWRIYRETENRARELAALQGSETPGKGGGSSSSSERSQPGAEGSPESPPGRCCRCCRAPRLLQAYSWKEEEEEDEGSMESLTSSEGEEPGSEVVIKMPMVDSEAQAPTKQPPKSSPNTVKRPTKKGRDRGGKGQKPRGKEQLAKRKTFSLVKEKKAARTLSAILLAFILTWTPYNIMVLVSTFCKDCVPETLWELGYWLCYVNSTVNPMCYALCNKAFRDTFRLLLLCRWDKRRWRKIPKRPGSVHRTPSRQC

Experiment [3] concerns the target Pyruvate kinase PKM (Homo sapiens) (UniProt P14618). Put plainly: qHTS Assay for Activators of Human Muscle Pyruvate Kinase (AID 954; active means well fitted curve in the direction sought with a large enough effect, not every such curve was filed as active). The method, boiled down: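 Luminescence from a luciferase ATP-detection/stop reagent reported PKM2 activity. Reactions contained 0.1 nM purified human enzyme, 0.5 mM PEP, 0.1 mM ADP and 7 mM MgCl2 at pH 7.2, run 1 h at RT.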
Experiment [4] deals with Alpha-galactosidase (Coffea arabica) (UniProt Q42656). Put plainly: Counterscreen for Glucocerebrosidase Inhibitors: qHTS Assay for Coffee Bean alpha-Galactosidase at pH 4.5 (AID 957). Further: series mostly up to about 77 µM. The method, boiled down:
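AC50 values derive from Hill-equation modeling of concentration-response data, normalized to no-enzyme and full-activity controls. The pH 4.5 citrate assay used 2 nM coffee bean enzyme and 80 uM fluorogenic substrate for 20 min.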

Experiment [5] shares this target. In words: Counterscreen for Glucocerebrosidase Inhibitors: qHTS Assay for Coffee Bean alpha-Galactosidase at pH 5.9 (AID 998). The method, boiled down: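 Green coffee bean enzyme (2 nM) with 4-methylumbelliferyl alpha-D-galactopyranoside (80 uM) in 50 mM citric acid, 0.005% Tween-20, pH 5.9, 20 min at room temperature; compounds 0.7 nM–77 uM. Stopped at pH 10, fluorescence Ex365/Em440; Hill-fit AC50.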
In general terms: The purpose of a counterscreen is to sort out artefacts and off-target activity.

A short description of experiment [6]: qHTS for inhibitors of ER calcium dysfunction: SERCaMP assay screened against the NCATS CANVASS Library (AID 1347393). Further: nearly all actives have a fitted effect of over 40% in size. Further: potency means the concentration at half of the fitted maximal effect. The procedure, abridged: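 SH-SY5Y GLuc-SERCaMP, 1000 cells/well, 4 h attach; cpd 16 h, 37C/5% CO2; thapsigargin (added as 6x 600 nM) 4 h; coelenterazine; luminescence. Reduced reporter release = ER Ca stabilization.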
Experiment [7] addresses Cytochrome P450 2C9 (Homo sapiens) (UniProt P11712). In words: qHTS Assay for Inhibitors and Substrates of Cytochrome P450 2C9 (AID 883). Further: nearly all actives have a fitted effect of over 60% in size. Further: potency means the concentration at half of the fitted maximal effect. The method, boiled down: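 Human CYP2C9 (10nM) with Luciferin-H at 100uM (its KM) in 25mM KPO4; compound preincubated 10 min at 37C, then NADPH regeneration for 60 min at 37C. Luciferin read by luminescence after detection reagent; normalized to 57uM sulphaphenazole as full inhibition.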

The target of experiment [8] is Cytochrome P450 2C19 (Homo sapiens) (UniProt P33261). Put plainly: qHTS Assay for Inhibitors and Substrates of Cytochrome P450 2C19 (AID 899). Further: potency means the concentration at half of the fitted maximal effect; nearly all actives have a fitted effect of over 60% in size. The procedure, abridged: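 5 nM human CYP2C19 with 10uM Luciferin-H EGE (at KM) in 50mM KPO4, compound preincubated 10 min at 37C, then NADPH regeneration for 60 min at 37C. Luciferin read by luminescence after detection reagent; normalized to 57uM ketoconazole as full inhibition.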
Chain of Cytochrome P450 2C19 (Homo sapiens) (P33261 whole entry, looked up): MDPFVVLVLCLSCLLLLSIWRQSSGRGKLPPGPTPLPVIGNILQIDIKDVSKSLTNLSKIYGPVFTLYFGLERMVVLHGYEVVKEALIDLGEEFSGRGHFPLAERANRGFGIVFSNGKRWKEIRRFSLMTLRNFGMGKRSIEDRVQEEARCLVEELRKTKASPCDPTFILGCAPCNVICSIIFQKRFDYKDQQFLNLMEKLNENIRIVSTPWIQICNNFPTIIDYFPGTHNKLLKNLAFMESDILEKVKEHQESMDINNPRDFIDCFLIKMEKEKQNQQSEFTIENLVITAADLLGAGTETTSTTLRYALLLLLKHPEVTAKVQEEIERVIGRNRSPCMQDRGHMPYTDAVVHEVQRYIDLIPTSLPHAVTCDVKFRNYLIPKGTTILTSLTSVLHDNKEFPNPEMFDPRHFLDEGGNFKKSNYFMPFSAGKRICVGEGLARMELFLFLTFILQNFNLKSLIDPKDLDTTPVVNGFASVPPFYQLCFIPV

Experiment [9] in a line: qHTS Assay for Identification of Small Molecule Agonists for Thrombopoietin (TPO) Signaling Pathway (AID 917). The method, boiled down:
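Murine Ba/F3 cells expressing human TPO receptor and GPIIb-promoter luciferase, IL-3-starved overnight, given compound plus TPO at 26 pM (EC50). After 24 h at 37 C, 5% CO2, luminescence read.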

Chain of Pyruvate kinase PKM (Homo sapiens) (P14618 whole entry, looked up): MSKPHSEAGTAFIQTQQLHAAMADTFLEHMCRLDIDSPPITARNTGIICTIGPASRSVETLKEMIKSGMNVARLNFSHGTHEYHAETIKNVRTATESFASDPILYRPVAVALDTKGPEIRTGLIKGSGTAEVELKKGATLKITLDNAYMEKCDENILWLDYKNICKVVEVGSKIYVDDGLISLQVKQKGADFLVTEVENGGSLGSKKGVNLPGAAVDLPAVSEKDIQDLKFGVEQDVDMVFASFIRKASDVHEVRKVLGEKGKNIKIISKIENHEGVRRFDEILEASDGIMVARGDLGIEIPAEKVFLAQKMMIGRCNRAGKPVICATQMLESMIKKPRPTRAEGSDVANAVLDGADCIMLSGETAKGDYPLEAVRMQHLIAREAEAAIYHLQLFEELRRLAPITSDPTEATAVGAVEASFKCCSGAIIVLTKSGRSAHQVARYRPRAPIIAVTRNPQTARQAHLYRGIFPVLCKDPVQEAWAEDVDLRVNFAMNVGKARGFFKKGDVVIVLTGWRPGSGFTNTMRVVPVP
Chain of Cytochrome P450 2C9 (Homo sapiens) (P11712 whole entry, looked up): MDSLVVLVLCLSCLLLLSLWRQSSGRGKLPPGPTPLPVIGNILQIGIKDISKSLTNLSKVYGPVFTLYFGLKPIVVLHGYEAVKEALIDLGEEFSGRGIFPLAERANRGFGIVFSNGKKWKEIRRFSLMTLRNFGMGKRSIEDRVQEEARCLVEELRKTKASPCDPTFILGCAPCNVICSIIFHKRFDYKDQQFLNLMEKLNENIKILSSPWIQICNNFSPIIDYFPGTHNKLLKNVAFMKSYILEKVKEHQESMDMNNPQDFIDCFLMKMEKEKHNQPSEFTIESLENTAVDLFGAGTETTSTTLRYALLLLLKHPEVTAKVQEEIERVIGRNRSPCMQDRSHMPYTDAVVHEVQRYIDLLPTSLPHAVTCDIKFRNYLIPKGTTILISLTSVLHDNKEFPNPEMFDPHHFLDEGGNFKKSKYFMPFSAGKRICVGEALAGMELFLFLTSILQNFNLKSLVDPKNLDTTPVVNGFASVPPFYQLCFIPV
Chain of Alpha-galactosidase (Coffea arabica) (Q42656 whole entry, looked up): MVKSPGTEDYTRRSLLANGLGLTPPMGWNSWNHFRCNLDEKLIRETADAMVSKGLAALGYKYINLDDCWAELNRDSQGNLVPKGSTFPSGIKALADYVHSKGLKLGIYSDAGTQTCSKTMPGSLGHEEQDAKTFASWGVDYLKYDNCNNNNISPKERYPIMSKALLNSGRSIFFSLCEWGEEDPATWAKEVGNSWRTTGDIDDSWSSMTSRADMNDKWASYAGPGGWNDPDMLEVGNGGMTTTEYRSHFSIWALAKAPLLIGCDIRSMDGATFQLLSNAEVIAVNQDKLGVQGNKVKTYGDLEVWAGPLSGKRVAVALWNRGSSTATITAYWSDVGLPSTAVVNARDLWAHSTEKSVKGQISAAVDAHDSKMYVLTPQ

Consider `C=C(C)[C@H]1CN[C@H](C(=O)O)[C@@H]1CC(=O)O`, for which the Potency entry in experiment [1] and in experiment [2] was “inactive” each time. Further, the call in experiment [3], in experiment [4] and in experiment [5] was inactive.

Take `C[C@H](N)Cc1c[nH]c2ccc(OCc3cccs3)cc12`: the Potency entry in [1] and in experiment [2] was “inactive” each time. In addition, the compound was classed as inactive in experiment [3], in experiment [4] and in [5].

As to `CCN1C[C@]2(C)CC[C@@H](O)[C@]34C1[C@H](C[C@H]23)C12CCC(CC14)[C@](O)(CO)[C@H]2O` (some centres undefined), in experiment [6], the Potency result is “inactive”.

In the case of `Fc1ccc(C(OCCN2CCN(C/C=C\c3ccccc3)CC2)c2ccc(F)cc2)cc1`, the Potency in experiment [7] and in [8] was 7.94 µM (active) in each case.

In the case of `COC(=O)C1=C2Nc3ccccc3[C@@]23CCN2CC(C(C)=O)C1C[C@H]23` (some centres undefined), in [6], the Potency is 17.2 µM (active).

For `CO[C@@H](/C=C/CC/C=C/C(=O)O)[C@@H](O)[C@H](C)[C@@H](O)/C(C)=C/[C@H](C)C(=O)CCCC1CC(=O)NC(=O)C1`, the Potency entry in [6] is “inactive”.

Consider `C[C@@H](N)Cn1ccc2cc(F)c(Cl)cc21`, for which the Potency in [7] was 3.98 µM (active).

As to `C[C@]12CC(O)C3[C@@H](CCC4C[C@@H](O)CC[C@@]43CO)[C@@]1(O)CCC2C1=CC(=O)OC1` (some centres undefined), the Potency result in experiment [6] was “inactive”.

With `CCC(=O)CCCCC[C@@H]1NC(=O)[C@H]2CCCCN2C(=O)[C@H]([C@@H](C)CC)NC(=O)[C@H](Cc2cn(OC)c3ccccc23)NC1=O`, the Potency entry in experiment [6] is “inactive”.

On to `CNCCc1ccccc1`, for which the Potency result in experiment [6] is “inactive”.

`CO[C@@H](/C=C/CC/C=C/C(=O)O)[C@@H](O)[C@H](C)/C=C(\C)[C@@H](O)[C@H](C)C(=O)CCCC1CC(=O)NC(=O)C1`: in experiment [6], the Potency result was “inactive”.

Consider `O=C(c1ccccc1O)c1[nH]c(Cl)c(Cl)c1-n1c(C(=O)c2ccccc2O)cc(Cl)c1Cl`, for which, in experiment [6], the Potency result was “inactive”.

In the case of `CCC[C@H]1CC[C@H]2[C@H](C)CCC[C@H]2N1`, the Potency result in [6] is “inactive”.

For the compound `O=C(O)c1ccccc1-c1c2cc(Br)c(=O)cc-2oc2[c]([Hg])c(O)c(Br)cc12`, the results for the Potency in [7] and in experiment [8] were 0.631 µM (active) and 3.16 µM (active), respectively.

For the compound `CC1=CC2CC[C@@H]3[C@@H](C)C[C@H](C)[C@@H](C1)N23` (some centres undefined), the Potency entry in [6] is “inactive”.

As for `O=C1CC[C@@]2(O)[C@H]3Cc4ccc(O)c5c4[C@@]2(CCN3CC2CC2)[C@@H]1O5`, the compound was classed as inactive in experiment [9] and in [5]. The Potency entry in experiment [2] is “inactive”.

Regarding `CNCCc1ccc(O)cc1`, the Potency result in experiment [6] was “inactive”.

Regarding `Oc1ccc2c3c1O[C@H]1c4[nH]c5ccccc5c4C[C@]4(O)[C@H](C2)N(CC2CC2)CC[C@@]314`, the Potency entry in experiment [1] and in [2] was “inactive” in each case. The call in [3], in [4] and in [5] was inactive.

As to `CC(=O)N[C@H]1CCN2CCC[C@H]12`, the Potency entry in experiment [6] was “inactive”.

As to `Cc1c(C(=O)c2ccc3ccccc3c2)c2cccc3c2n1[C@H](CN1CCOCC1)CO3`, in [7], the Potency result was “inactive”.

`CC[N@@+]1([O-])C[C@]2(C)CC[C@@H](O)[C@@]34C5C[C@H]6CC[C@@]5(C(C[C@H]23)C41)[C@H](O)[C@@]6(O)CO` (some centres undefined): in experiment [6], the Potency entry was “inactive”.

On to `CCN1C[C@]2(C)CC[C@H](O)[C@]34C1C(C[C@H]23)[C@@]12CC[C@H](CC14)[C@](O)(COC(=O)c1ccc(OC)c(OC)c1)[C@H]2O` (some centres undefined), for which the Potency in [6] was 10.8 µM (active).

Turning to `CC1=CC(=O)C2=C(C)C[C@H](O)[C@@H]3[C@H](OC(=O)[C@@H]3C)[C@@H]12`, the Potency in experiment [6] was 34.3 µM (active).
